Source: PubChem BioAssay (Broad Institute)
Only a selection was taken, and hits are over-represented in it overall.
IDE exosite inh = exo-site inhibitors of human IDE, primary screen, biochemical, fluorescence anisotropy, probe displacement. Insulin-degrading enzyme (Homo sapiens), P14735. purified IDE, FL-6b probe fluorescence polarization; hits give low values. z-score at 20 µM. 6.3% of 17,000 active. AID 1259349, 2017;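 active = z-score of -3 or lower, meaning strong loss of probe binding signal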;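 also: His-tagged human IDE residues 42-1019 made in E. coli with 30 nM FL-6b probe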
Starred values were filed as active, the others as inactive; ! = not confirmed by another sample.

SMILES | IDE exosite inh
CCCNC(=O)N1CC(=O)N2[C@H](CO)[C@@H](c3ccc(-c4ccc(F)cc4)cc3)[C@@H]2C1 | 0.15
O=C(Cc1ccccn1)N1CC(=O)N2[C@@H](CO)[C@H](c3ccc(-c4ccc(F)cc4)cc3)[C@@H]2C1 | 1.4
CCCC#Cc1ccc([C@H]2[C@@H](CO)N3C(=O)CN(C(=O)NCCC)C[C@@H]23)cc1 | 3.6
COc1ccccc1S(=O)(=O)N(C)C[C@H]1OCc2ccccc2-c2ccccc2C(=O)N([C@@H](C)CO)C[C@@H]1C | -1.5
Cc1ccccc1-c1ccc(C2[C@H]3CNC[C@@H]2N3S(=O)(=O)c2ccccc2C)cc1 (stereo partly specified) | -0.51
CO[C@@H]1CN(C)C(=O)c2ccc(NC(=O)Nc3cc(F)ccc3F)cc2OC[C@@H](C)N(C(=O)c2ccccn2)C[C@H]1C | -1.2
OC[C@H]1[C@@H](c2ccc(C#CC3CCCC3)cc2)[C@@H]2CN(CCC(F)(F)F)CCCCN12 | 3.8
C[C@@H]1CN([C@H](C)CO)C(=O)c2cc(/C=C/c3ccccc3)cnc2O[C@@H]1CN(C)S(=O)(=O)c1ccccc1F | -2.1
O=C(C1CCC1)N1CC(=O)N2[C@H](C1)[C@@H](c1ccc(C#CCc3ccccc3)cc1)[C@@H]2CO | -0.42
COc1ccc(C(=O)Nc2ccc3c(c2)C(=O)N(C)[C@H]2CC[C@H](CC(=O)NCC4CC4)O[C@H]2CO3)cc1 | -3.6*
O=C(NC[C@H]1[C@H](c2ccccc2)[C@H](CO)N1CC1CCCC1)c1ccncc1 | 3
N#C[C@H]1[C@H](c2ccccc2-c2ccccc2F)[C@@H](CO)N1C(=O)Cc1ccccc1 | -0.14
CO[C@@H](CN(C)S(=O)(=O)c1ccc(C)cc1)[C@@H](C)CN(C(=O)Nc1ccccc1F)[C@@H](C)CO | 1.3
CN(C)CC(=O)N1[C@H](CO)[C@@H](c2ccc(-c3ccccc3F)cc2)[C@@H]1C#N | -3.4*
CCCNC(=O)N1CC(=O)N2[C@H](CO)[C@H](c3ccc(-c4cccc(C)c4)cc3)[C@@H]2C1 | -16*
OC[C@@H]1[C@@H](c2ccc(C#Cc3ccccc3F)cc2)[C@@H]2CN(Cc3cncnc3)CCCCN12 | -6.3*
O=C(Nc1ccccc1F)N1CCCCN2[C@H](C1)[C@H](c1ccc(C3=CCCC3)cc1)[C@@H]2CO | 4.4
O=C(CC1CC1)N1CC(=O)N2[C@H](C1)[C@@H](c1ccc(C#Cc3ccccc3)cc1)[C@@H]2CO | -8.5*
COCC#Cc1ccc([C@H]2[C@H]3CN(C(=O)C4CCC4)CC(=O)N3[C@H]2CO)cc1 | 2.7
CS(=O)(=O)N1[C@H](C#N)[C@H](c2ccccc2-c2ccccc2F)[C@H]1CO | -0.99
CCCC#Cc1ccc([C@H]2[C@@H](CO)N3C(=O)CN(C(=O)Nc4ccccc4)C[C@H]23)cc1 | 2.7
CCC(=O)N1[C@@H](CO)[C@@H](c2ccccc2)C12CN(Cc1ccccc1Cl)C2 | 2.1
O=C(CC1CC1)N1CC2(C1)[C@@H](c1ccccc1)[C@H](CO)N2C(=O)c1ccccn1 | -0.56
O=C(CC1CC1)N1CC(=O)N2[C@H](CO)[C@@H](c3ccc(-c4cccnc4)cc3)[C@@H]2C1 | -1.3
C[C@@H]1CN([C@@H](C)CO)C(=O)CCCn2cc(nn2)CO[C@@H]1CN(C)C(=O)Nc1ccc2c(c1)OCO2 | -0.98
SMILES | IDE exosite inh
COc1ccccc1-c1ccc([C@@H]2[C@H](CO)N3CCCCN(C(=O)c4ccncc4)C[C@@H]23)cc1 | -13*
O=C(Nc1cccc(F)c1)N1CC(=O)N2[C@H](CO)[C@@H](c3ccc(C#Cc4cccnc4)cc3)[C@H]2C1 | 0.054
C[C@H](CO)N1C[C@H](C)[C@H](CN(C)Cc2ccc(-c3ccccc3)cc2)Oc2c(NS(C)(=O)=O)cccc2C1=O | 0.33
N#C[C@H]1[C@@H](c2ccc(-c3cccnc3)cc2)[C@@H](CO)N1C(=O)C1CCOCC1 | -3*
O=C1CNC[C@@H]2[C@@H](c3ccc(-c4ccccc4F)cc3)[C@@H](CO)N12 | -2.8
Cc1ccccc1-c1ccc([C@@H]2[C@H]3CN(C(=O)Cc4ccccn4)CC(=O)N3[C@H]2CO)cc1 | -18*
COc1ccccc1NC(=O)N1CC(=O)N2[C@H](CO)[C@H](c3ccc(-c4cccc(C)c4)cc3)[C@@H]2C1 | -3.7*
OC[C@@H]1[C@H](c2ccc(-c3ccccc3F)cc2)[C@@H]2CN(Cc3cncnc3)CCCCN12 | -1.6
CN(C)CC#Cc1ccc([C@@H]2[C@H]3CN(C(=O)Nc4cc(F)ccc4F)CCCCN3[C@H]2CO)cc1 | 1.1
OC[C@@H]1[C@@H](c2ccc(-c3cccc(F)c3)cc2)[C@@H]2CN(CCC(F)(F)F)CCCCN12 | 3.8
O=C(c1ccc2c(c1)OCO2)N1CC(=O)N2[C@H](C1)[C@H](c1ccc(-c3ccccc3)cc1)[C@@H]2CO | 3.5
CC(C)C#Cc1ccc([C@H]2[C@@H](CO)N3CCCCN(C(=O)NC(C)C)C[C@H]23)cc1 | -1.8
COc1ccc(S(=O)(=O)Nc2ccc3c(c2)C(=O)N([C@H](C)CO)C[C@H](C)[C@H](CN(C)S(=O)(=O)c2ccc(Cl)cc2)OCCCC[C@H](C)O3)cc1 | -0.017
O=C(CN1CCOCC1)N1CCCCN2[C@H](C1)[C@@H](c1ccc(-c3ccccc3F)cc1)[C@@H]2CO | -1.4
O=C(c1cccnc1)N1CC(=O)N2[C@H](C1)[C@@H](c1ccc(/C=C/c3ccccc3)cc1)[C@@H]2CO | -7.7*
CO[C@@H](CN(C)S(=O)(=O)c1ccc(F)cc1)[C@H](C)CN(Cc1ccccc1Cl)[C@H](C)CO | 0.76
CCS(=O)(=O)N1CCCCN2[C@@H](CO)[C@H](c3ccc(C#CC(C)(C)O)cc3)[C@@H]2C1 | 0.89
Cn1cnc(S(=O)(=O)N2CC[C@@H]3[C@H]2c2cc(C4=CCCCC4)ccc2N[C@@H]3CO)c1 | 0.28
COc1ccccc1-c1ccc([C@H]2[C@H]3CN(C(=O)c4ccncc4)CCCCN3[C@H]2CO)cc1 | 0.95
O=C(c1cnccn1)N1CC(=O)N2[C@@H](CO)[C@@H](c3ccc(-c4ccc(F)cc4)cc3)[C@@H]2C1 | 3.1
CCC(=O)N1CCCCN2[C@@H](CO)[C@H](c3ccc(-c4cccc(C#N)c4)cc3)[C@@H]2C1 | 0.21
O=C(C1CCC1)N1CC(=O)N2[C@H](CO)[C@H](c3ccc(C#Cc4cccc(F)c4)cc3)[C@@H]2C1 | -2.8
CC(C)NC(=O)N1CCCCN2[C@@H](CO)[C@H](c3ccc(C#Cc4ccccc4F)cc3)[C@@H]2C1 | -13*
CCC(=O)N1CC(=O)N2[C@H](CO)[C@@H](c3ccc(C#CC(C)C)cc3)[C@H]2C1 | 1
COCC(=O)N1CCCCN2[C@H](CO)[C@@H](c3ccc(C#Cc4cccnc4)cc3)[C@H]2C1 | 2.7
SMILES | IDE exosite inh
CC(=O)N1CC(=O)N2[C@H](CO)[C@H](c3ccc(-c4ccncc4)cc3)[C@@H]2C1 | -0.02
C/C=C/c1ccc([C@H]2[C@@H](CO)N[C@@H]2CNC(=O)C2CC2)cc1 | 1
O=C(CN1CCOCC1)N1CC(=O)N2[C@H](CO)[C@@H](c3ccc(/C=C/c4ccccc4)cc3)[C@H]2C1 | -6*
CN(C)CC(=O)N1[C@@H](C#N)[C@H](c2ccccc2-c2ccccc2F)[C@@H]1CO | 1.2
COCC(=O)Nc1ccc2c(c1)C(=O)N(C)C[C@H](OC)[C@H](C)CN(C(=O)c1ccncc1)[C@H](C)CO2 | 0.37
O=C(c1ccc(F)cc1)N1C[C@@H]2N[C@H](C1)C2c1ccc(-c2ccccc2F)cc1 (stereo partly specified) | -4.1*!
COCC(=O)N1CCCCN2[C@@H](CO)[C@H](c3ccc(-c4ccc(C)cc4)cc3)[C@@H]2C1 | 2.4
Cc1ccc(-c2ccc([C@H]3[C@@H](CO)N4C(=O)CN(C(=O)Nc5cccc(F)c5)C[C@H]34)cc2)cc1 | 2.8
O=S(=O)(Cc1ccccc1)N1CCCCN2[C@H](CO)[C@@H](c3ccc(-c4ccccc4)cc3)[C@@H]2C1 | 0.82
